Calls of active or inactive are those of the source. Rule for the calls: active = hit-call score of the fitted dose curve at least 0.9, where 1 is the maximum; inactive = score below 0.9.
Legend:
Details in all cases: mRNA level, 48 h; actives raise or lower the signal
[1] = read-out: Potassium channel subfamily K member 1 (KCNK1), KCNK1 (gene 3775); test: LTEA_HepaRG_KCNK1: Life Technologies and Expression Analysis (LTEA) Assay for Potassium channel subfamily K member 1 (KCNK1) using HepaRG (AID 2283511)
Summary of the method: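 KCNK1 transcript measured by TaqMan qRT-PCR against three housekeeping genes, after HepaRG cells were treated 48 h with eight half-log concentrations (top 100 uM, 0.5% DMSO). Curves fitted bidirectionally relative to vehicle.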

[2] = read-out: Keratin 19 (KRT19), KRT19 (gene 3880); test: LTEA_HepaRG_KRT19: Life Technologies and Expression Analysis (LTEA) Assay for Keratin 19 (KRT19) using HepaRG (AID 2283512)
Summary of the method: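 HepaRG, 48 h chemical exposure, 8-pt half-log CRC from 100 uM, 0.5% DMSO vehicle, duplicates. Readout: TaqMan qRT-PCR of KRT19 mRNA, housekeeping-normalized (ACTB/GAPDH/POLR2A). Bidirectional fit vs DMSO baseline.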

[3] = read-out: JUN Transcription Factor, JUN (gene 3725); test: LTEA_HepaRG_JUN: Life Technologies and Expression Analysis (LTEA) Assay for JUN Transcription Factor using HepaRG (AID 2283513)
Summary of the method: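 HepaRG, 48 h exposure, 8-pt half-log series top 100 uM, 0.5% DMSO, duplicate. JUN mRNA by qRT-PCR (Fluidigm), housekeeping-normalized (ACTB/GAPDH/POLR2A); bidirectional curve fit vs DMSO baseline.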

[4] = read-out: Lipase C (LIPC), LIPC (gene 3990); test: LTEA_HepaRG_LIPC: Life Technologies and Expression Analysis (LTEA) Assay for Lipase C (LIPC) using HepaRG (AID 2283514)
Summary of the method: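 LIPC expression was quantified by qRT-PCR against three housekeeping genes (ACTB, GAPDH, POLR2A). Differentiated human HepaRG cells received eight half-log doses (top 100 uM, 0.5% DMSO) in duplicate for 48 h; fitting bidirectional relative to DMSO.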

[5] = read-out: Lipoprotein lipase (LPL), LPL (gene 4023); test: LTEA_HepaRG_LPL: Life Technologies and Expression Analysis (LTEA) Assay for Lipoprotein lipase (LPL) using HepaRG (AID 2283515)
Summary of the method: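 LPL transcript levels quantified by TaqMan qRT-PCR against three housekeeping genes after 48 h chemical treatment of HepaRG cells. Eight-point half-log series from 100 uM in 0.5% DMSO, tested in duplicate; bidirectional fitting versus vehicle.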

[6] = read-out: MicroRNA 122 (MIR122), gene 406906; test: LTEA_HepaRG_MIR122: Life Technologies and Expression Analysis (LTEA) Assay for MicroRNA 122 (MIR122) using HepaRG (AID 2283516); note: the transcript read is the microRNA miR-122
Summary of the method: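 qRT-PCR read-out (TaqMan, Fluidigm array), normalized to three housekeeping genes; HepaRG cells dosed 48 h at 8 concentrations up to 100 uM in 0.5% DMSO, duplicate; gain or loss fitted against DMSO baseline.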

[7] = read-out: matrix metalloproteinase-10 (MMP10), MMP10 (gene 4319); test: LTEA_HepaRG_MMP10: Life Technologies and Expression Analysis (LTEA) Assay for matrix metalloproteinase-10 (MMP10) using HepaRG (AID 2283517)
Summary of the method: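 Expression measured by TaqMan qRT-PCR with ACTB/GAPDH/POLR2A normalisation after 48 h chemical exposure of HepaRG cells. Eight half-log concentrations, top 100 uM, 0.5% DMSO vehicle, duplicates; gain or loss fitted against vehicle.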

MYC, MYC (gene 4609) = test: LTEA_HepaRG_MYC: Life Technologies and Expression Analysis (LTEA) Assay for MYC using HepaRG (AID 2283518)
Summary of the method: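 qRT-PCR read-out of MYC transcript (Fluidigm TaqMan, housekeeping-normalized) after 48 h chemical exposure of HepaRG cells; eight concentrations, top 100 uM, half-log steps. Bidirectional curve fitting against 0.5% DMSO vehicle baseline.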

[8] = read-out: matrix metalloproteinase-3 (MMP3), MMP3 (gene 4314); test: LTEA_HepaRG_MMP3: Life Technologies and Expression Analysis (LTEA) Assay for matrix metalloproteinase-3 (MMP3) using HepaRG (AID 2283519)
Description: LTEA_HepaRG is a cell based, multiplexed-readout assay that uses HepaRG, a human liver cell line, with measurements taken at 48 hours after chemical dosing on a 96-well plate.LTEA_HepaRG_MMP3 is one of 102 assay component(s) measured in the LTEA HepaRG cell culture assay. It is a marker of Fibrosis.Data from the assay component LTEA_HepaRG_MMP3 was analyzed into 1 endpoint. This assay endpoint, LTEA_HepaRG_MMP3, was analyzed with bidirectional fitting relative to DMSO as the negative control and baseline of activity. Using a type of inducible reporter, measures of mRNA induction for gain or loss-of-signal activity can be used to understand regulation of transcription factor activity. To generalize the intended target to other relatable targets, this assay endpoint is annotated to the protease intended target family, where the subfamily is matrix metalloproteinase.
A total of 1060 chemcials from the ToxCast library were tested in eight-point concentration-response experiments. Cell culture and cytotoxicity assays were conducted at Thermo Fisher Scientific's Custom Services facility (Madison, WI). […] Fluidigm's 96.96 Dynamic ArrayTM (Fluidigm, Amsterdam, the Netherlands) technology was used for gene expression analyses by quantitative reverse transcription polymerase chain reaction (qRT-PCR, performed by Quintiles/Expression Analysis, Durham, NC)89. […]

[9] = read-out: Paternally Expressed 10 (PEG10), PEG10 (gene 23089); test: LTEA_HepaRG_PEG10: Life Technologies and Expression Analysis (LTEA) Assay for Paternally Expressed 10 (PEG10) using HepaRG (AID 2283520)
Summary of the method: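 qRT-PCR read-out: PEG10 mRNA normalised to three housekeeping genes, fitted bidirectionally against 0.5% DMSO vehicle. HepaRG cells received test chemicals for 48 h in serum-free induction medium, 8 points, top 100 uM, half-log steps.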

Measured: outcome

O=C(O)c1ccc([N+](=O)[O-])cc1
inactive: [1] | [2] | [3] | [4] | [5] | [6] | [7] | MYC, MYC (gene 4609) | [8] | [9]
